± gives the uncertainty stated by the source.
Test system: HEK293T-Rex ERSE-FLuc
Experiment: ERSE-FLuc reporter activation, triplicate confirmation, relative to 500 nM thapsigargin (% of thapsigargin); higher = stronger ATF6/ERSE reporter activation
Conditions: 6.8 µM; 18 h; screen: confirmation
Procedure: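 HEK293T-Rex cells stably expressing the ERSE-firefly luciferase (BiP promoter, ATF6-preferring) or XBP1-splicing Renilla luciferase (IRE1/XBP1s) reporter, 1536-well plates, compound at 6.8 µM for 18 hr at 37 °C; luminescence read […] and expressed as % activation = 100*(compound - median DMSO)/(median 500 nM thapsigargin - median DMSO). Primary screen was single-pass; confirmation screen in triplicate (mean ± SD).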

Question: For `COc1ccccc1-c1cnnc(N/N=C/c2c[nH]c3ccccc23)n1`, which ERSE-FLuc reporter activation is on record?
Answer: 37.9 ± 9.7

Question: With `C=CCn1c(N2CCC(C(=O)NCCc3ccc(O)c(O)c3)CC2)nc2ccccc21` as the molecule, how does the ERSE-FLuc reporter activation read?
Answer: 28.9 ± 6.2

Question: How did the ERSE-FLuc reporter activation turn out when `O=C(Nc1ccccc1O)c1cc2ccccc2o1` was run?
Answer: 33 ± 7.3

Question: For `O=C(NCCc1ccccc1)c1cc(-c2cccs2)on1`, which ERSE-FLuc reporter activation is on record?
Answer: 34.5 ± 3.6

Question: How did the ERSE-FLuc reporter activation turn out when `CC(=O)N1CCc2c([nH]c3ccccc23)C12CCN(CCCOc1ccccc1)CC2` was run?
Answer: 44.2 ± 8.7

Question: For `CC1(C)Cc2ccccc2/C(=C/C(=O)C(=O)N/N=C/c2ccc(O)c(O)c2)N1`, which ERSE-FLuc reporter activation is on record?
Answer: 30.1 ± 8.7

Question: Which ERSE-FLuc reporter activation does the source give for `COc1ccc(/C=N/NC(=O)c2cccc(F)c2)cc1Br` here?
Answer: 35.4 ± 1.5

Question: With `Cc1cc2nc(-c3ccc(SCC#N)nc3)[nH]c2cc1C` as the molecule, how does the ERSE-FLuc reporter activation read?
Answer: 26.8 ± 1.7

Question: `OCCNc1nc(Nc2ccc(Br)cc2)nc2ccccc12` was tested. Which ERSE-FLuc reporter activation did it give?
Answer: 54.2 ± 16

Question: `O=C(N/N=C\c1ccccc1[N+](=O)[O-])c1[nH]nc2c1CCc1ccccc1-2` was tested. Which ERSE-FLuc reporter activation did it give?
Answer: 31.4 ± 3

Question: With `NC(=O)c1c(NC(=O)/C=C/c2ccccc2)sc2c1CCCCC2` as the molecule, how does the ERSE-FLuc reporter activation read?
Answer: 28.9 ± 2.4

Question: How did the ERSE-FLuc reporter activation turn out when `COc1ccc(/C=C(\C#N)c2nc3ccccc3n2C)cc1` was run?
Answer: 38.1 ± 7.2

Question: For `COc1ccc(-c2csc(N(CC3CCCO3)C(=O)CCl)n2)cc1` (stereo not given), which ERSE-FLuc reporter activation is on record?
Answer: 25.3 ± 4.3

Question: With `Oc1ccc(/C=N/Nc2cccc3cccnc23)cc1O` as the molecule, how does the ERSE-FLuc reporter activation read?
Answer: 33.1 ± 4.8

Question: How did the ERSE-FLuc reporter activation turn out when `N#Cc1c(NC(=O)c2cnccn2)sc2c1CCCC2` was run?
Answer: 40.2 ± 22

Question: How did the ERSE-FLuc reporter activation turn out when `CCOc1cc(/C=C2/NC(=O)N(c3cccc(Cl)c3)C2=O)ccc1O` was run?
Answer: 30.5 ± 9.3

Question: With `O=C1NC(=Nc2ccccc2)S/C1=C/c1ccc(O)c(O)c1` as the molecule, how does the ERSE-FLuc reporter activation read?
Answer: 38.4 ± 10

Question: `O=C(/C=C/c1ccccc1)Nc1ccc(Cl)cn1` was tested. Which ERSE-FLuc reporter activation did it give?
Answer: 27.9 ± 6.3

Question: For `CCCc1cc(C(=O)Nc2cc(C)ccc2O)no1`, which ERSE-FLuc reporter activation is on record?
Answer: 83.4 ± 6.3

Question: `CCCCCOc1ccc(N/C(N)=N/c2nc(C)cc(C)n2)cc1` was tested. Which ERSE-FLuc reporter activation did it give?
Answer: 110 ± 12
